Measurements as given in paper PMC7826789 (International Journal of Molecular Sciences, 2021).

How the values were obtained:
Conditions in all cases: Compound Concentration (nM):1000
[1] = tested on: T1, RSK3(Kin.Dom.1-N-terminal)
T1 construct: gene RPS6KA2

[2] = tested on: T2, RSK3(Kin.Dom.2-C-terminal)
T2 construct: gene RPS6KA2

[3] = tested on: T3, RSK4(Kin.Dom.1-N-terminal)
T3 construct: gene RPS6KA6

[4] = tested on: T4, RSK4(Kin.Dom.2-C-terminal)
T4 construct: gene RPS6KA6

S6K1 = tested on: T5, S6K1
T5 construct: gene RPS6KB1

SBK1 = tested on: SBK1
SGK2 = tested on: SGK2
SGK3 = tested on: SGK3
SGK = tested on: T6, SGK
T6 construct: gene SGK1

SIK2 = tested on: SIK2
SIK = tested on: T7, SIK
T7 construct: gene SIK1

SLK = tested on: SLK
SNARK = tested on: T8, SNARK
T8 construct: gene NUAK2

SNRK = tested on: SNRK
SRC = tested on: SRC
SRMS = tested on: SRMS
SRPK1 = tested on: SRPK1
SRPK2 = tested on: SRPK2
SRPK3 = tested on: SRPK3
STK16 = tested on: STK16
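Note: KINOMEscan scanMAX binding as percent activity remaining versus control; lower means stronger binding.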

| Structure (SMILES) | Percent Control [1] [%] | Percent Control [2] [%] | Percent Control [3] [%] | Percent Control [4] [%] | Percent Control (S6K1) [%] | Percent Control (SBK1) [%] | Percent Control (SGK2) [%] | Percent Control (SGK3) [%] | Percent Control (SGK) [%] | Percent Control (SIK2) [%] | Percent Control (SIK) [%] | Percent Control (SLK) [%] | Percent Control (SNARK) [%] | Percent Control (SNRK) [%] | Percent Control (SRC) [%] | Percent Control (SRMS) [%] | Percent Control (SRPK1) [%] | Percent Control (SRPK2) [%] | Percent Control (SRPK3) [%] | Percent Control (STK16) [%] |
| --- | --- | --- | --- | --- | --- | --- | --- | --- | --- | --- | --- | --- | --- | --- | --- | --- | --- | --- | --- | --- |
| COc1cc2ncnc(Nc3ccc4c(cnn4Cc4ccccc4)c3)c2cc1OC.Cl [GW282449A] | 100 | 100 | 92 | 100 | 100 | 100 | 100 | 100 | 100 | 68 | 100 | 77 | 100 | 100 | 100 | 50 | 92 | 100 | 97 | 100 |
| Cl.O=C(Nc1ccc(Oc2ccc3[nH]c(NC(=O)c4ccco4)nc3c2)cc1)Nc1cc(C(F)(F)F)ccc1F [GW683134A] | 92 | 100 | 100 | 100 | 43 | 100 | 100 | 100 | 100 | 100 | 100 | 40 | 100 | 95 | 96 | 100 | 100 | 100 | 84 | 92 |
| CC(C)COC(=O)c1ccc2c(c1)/C(=C/Nc1ccc(S(N)(=O)=O)cc1)C(=O)N2 [GW416981X] | 100 | 100 | 43 | 100 | 65 | 71 | 79 | 18 | 31 | 94 | 100 | 100 | 13 | 100 | 100 | 100 | 100 | 100 | 100 | 6.8 |
| Cl.O=C(Nc1ccc(Oc2ccc3[nH]c(NC(=O)c4ccccc4)nc3c2)cc1)Nc1cc(C(F)(F)F)ccc1F [GW709042A] | 100 | 100 | 99 | 100 | 52 | 100 | 100 | 90 | 100 | 100 | 100 | 70 | 92 | 89 | 98 | 91 | 89 | 93 | 70 | 88 |
| COc1cc(C)c(N(C)C(=O)CN(C)C)cc1Nc1nc(Nc2cccc(F)c2C(N)=O)c2cc[nH]c2n1 [GSK2219385] | 79 | 90 | 75 | 82 | 100 | 100 | 92 | 92 | 92 | 100 | 100 | 100 | 100 | 76 | 100 | 100 | 90 | 100 | 100 | 83 |
| Cc1cc(O)cc(C)c1/C=C/c1cncc(C(N)=O)c1 [GW435821X] | 100 | 100 | 96 | 100 | 100 | 100 | 100 | 84 | 100 | 53 | 38 | 100 | 92 | 100 | 57 | 38 | 88 | 100 | 85 | 98 |
| COc1cccc(-c2c[nH]c3c(N/N=C/c4ccncc4)ncnc23)c1 [GW814408X] | 100 | 100 | 49 | 100 | 84 | 83 | 38 | 59 | 22 | 17 | 92 | 76 | 56 | 100 | 27 | 100 | 38 | 100 | 60 | 65 |
| COc1ccccc1-c1cc(/C=C2\C(=O)Nc3ncc(Br)cc32)cc(Br)c1O [GW442130X] | 100 | 100 | 100 | 100 | 100 | 95 | 85 | 94 | 71 | 100 | 100 | 100 | 89 | 100 | 91 | 100 | 100 | 100 | 100 | 87 |
| COc1cccc(-n2ncc3c(N/N=C/c4ccncc4)ncnc32)c1 [GW784752X] | 100 | 98 | 94 | 100 | 93 | 63 | 83 | 77 | 57 | 75 | 100 | 100 | 100 | 100 | 54 | 99 | 94 | 100 | 99 | 82 |
| COc1ccc2[nH]c3c4[nH]c5ccc(OC)cc5c4c4c(c3c2c1)C(=O)NC4=O [GW296115X] | 28 | 69 | 5.8 | 61 | 21 | 95 | 46 | 8.1 | 6.8 | 9.9 | 67 | 96 | 59 | 56 | 87 | 100 | 86 | 94 | 100 | 74 |
